Measured values as given in PubChem BioAssay (NCATS).
Results filed as inconclusive are left out. The source made the active and inactive calls. The call rests on the fitted dose curve; in most records, active means well fitted curve in the direction sought with a large enough effect; inconclusive means small, poorly fitted or top-dose-only effect, or another doubt; inactive means no such curve, though single readings can be large; an effect the other way counts as inactive or inconclusive.

What was measured:
[1] = target: Cytochrome P450 3A4 (Homo sapiens) (UniProt P08684); test: qHTS Assay for Inhibitors and Substrates of Cytochrome P450 3A4 (AID 884); further: nearly all actives have a fitted effect of over 50% in size; further: potency means the concentration at half of the fitted maximal effect
Outline: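 Luminescent readout of luciferin produced by CYP3A4 (20 nM) dealkylation of Luciferin-PPXE, 25 uM (its KM). NADPH-driven reaction ran 60 min at RT after 10 min compound preincubation; data scaled to 57 uM ketoconazole as 100% inhibition.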

[2] = Confirmation and Secondary Assay for Modulators of Hemoglobin Beta Chain Splicing at IVS2 654 locus (AID 910);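 further: HeLa cells stably carrying EGFP split by mutant beta-globin IVS2-654 intron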
Outline: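 HeLa cells stably expressing EGFP interrupted by β-globin IVS2-654 intron, seeded overnight in Opti-MEM/2% FCS, then treated 2 days at 37 °C. Restored splicing read as total peak GFP intensity per well by laser scanning cytometry (488 nm excitation, 500–520 nm emission); 500 nM antisense PNA as control.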

[3] = Confirmation and Secondary Assay for Modulators of Hemoglobin Beta Chain Splicing at IVS2 705 locus (AID 930);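 further: HeLa cells stably expressing the EGFP-705 splicing reporter; GFP fluorescence per well restored by corrected splicing of the IVS2-705 intron in EGFP; series mostly up to about 46 µM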
Outline: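 Fluorescence gain (488 nm laser, 500-520 nm PMT) reflects restored correct splicing of a mutant IVS2-705 intron inside EGFP in stably transfected HeLa cells after 2-day compound treatment.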

[4] = target: Ubiquitin carboxyl-terminal hydrolase 1 (Homo sapiens) (UniProt O94782); test: Inhibitors of USP1/UAF1: Pilot qHTS (AID 504865);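 further: rhodamine fluorescence freed from ubiquitin-rhodamine substrate followed over time; top concentration of the series differs between compounds; nearly all actives have a fitted effect of over 35% in size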
Outline: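 1nM USP1/UAF1 + cpd, 15 min RT; start w/ Ub-Rho 150nM final; kinetic FL 480/540 nm, 6 reads q60 s. Buffer 50mM HEPES pH 7.8, 0.5mM EDTA, 1mM TCEP, 0.01% Tween-20, 0.1 mg/ml BSA.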

[5] = target: Cytochrome P450 3A4 (Homo sapiens) (UniProt P08684); test: qHTS Assay for Activators of Cytochrome P450 3A4 (AID 885); further: nearly all actives have a fitted effect of over 65% in size
Outline: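 CYP3A4 activity: Luciferin-PPXE O-dealkylation, 25uM substrate, 200mM KPO4, RT throughout. Read-out is luciferase luminescence; higher values reflect activation.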

Measured: Potency

Ubiquitin carboxyl-terminal hydrolase 1 (Homo sapiens), sequence (O94782 whole entry, looked up): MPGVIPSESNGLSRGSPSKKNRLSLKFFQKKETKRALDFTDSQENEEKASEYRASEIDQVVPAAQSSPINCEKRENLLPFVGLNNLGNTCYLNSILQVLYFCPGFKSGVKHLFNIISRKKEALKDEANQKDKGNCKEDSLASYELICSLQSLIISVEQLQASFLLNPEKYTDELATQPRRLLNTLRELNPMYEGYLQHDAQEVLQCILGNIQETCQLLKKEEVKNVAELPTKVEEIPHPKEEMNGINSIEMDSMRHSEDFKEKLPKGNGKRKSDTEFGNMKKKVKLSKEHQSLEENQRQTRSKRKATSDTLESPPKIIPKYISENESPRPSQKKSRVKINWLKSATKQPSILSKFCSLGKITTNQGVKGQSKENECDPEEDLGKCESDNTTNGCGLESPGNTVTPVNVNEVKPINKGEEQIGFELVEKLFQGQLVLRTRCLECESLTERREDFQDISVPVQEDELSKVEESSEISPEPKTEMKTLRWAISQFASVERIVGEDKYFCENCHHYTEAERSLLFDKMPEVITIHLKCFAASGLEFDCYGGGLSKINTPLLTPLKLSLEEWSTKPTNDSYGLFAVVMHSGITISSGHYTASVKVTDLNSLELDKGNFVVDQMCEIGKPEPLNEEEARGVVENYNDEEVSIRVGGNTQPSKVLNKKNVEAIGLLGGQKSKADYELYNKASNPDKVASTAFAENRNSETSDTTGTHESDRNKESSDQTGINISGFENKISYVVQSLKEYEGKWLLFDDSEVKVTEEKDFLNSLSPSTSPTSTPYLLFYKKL
Cytochrome P450 3A4 (Homo sapiens), sequence (P08684 whole entry, looked up): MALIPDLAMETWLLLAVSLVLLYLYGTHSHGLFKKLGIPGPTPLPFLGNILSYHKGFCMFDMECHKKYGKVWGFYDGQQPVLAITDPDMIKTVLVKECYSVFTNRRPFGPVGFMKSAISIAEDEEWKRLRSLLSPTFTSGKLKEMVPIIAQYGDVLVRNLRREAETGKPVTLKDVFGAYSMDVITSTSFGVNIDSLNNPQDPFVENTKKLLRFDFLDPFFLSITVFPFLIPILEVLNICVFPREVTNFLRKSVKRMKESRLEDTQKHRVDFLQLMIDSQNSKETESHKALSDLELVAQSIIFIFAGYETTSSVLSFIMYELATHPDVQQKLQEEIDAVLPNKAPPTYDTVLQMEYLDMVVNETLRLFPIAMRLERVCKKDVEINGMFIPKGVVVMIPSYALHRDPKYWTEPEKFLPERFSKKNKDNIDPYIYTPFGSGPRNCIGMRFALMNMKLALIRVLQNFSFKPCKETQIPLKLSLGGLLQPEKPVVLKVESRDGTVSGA

COc1c2ccoc2c(OC)c2oc(=O)ccc12
inactive: [2] | [3] | [4]
active: [1] 2 µM

CC1O[C@@H](O[C@@H]2C(O)C[C@H](O[C@@H]3C(O)C[C@@H](OC4CC[C@@]5(C)C6CC[C@]7(C)C(C8=CC(=O)OC8)CC[C@@]7(O)C6CC[C@@H]5C4)OC3C)OC2C)CC(O)[C@H]1O (stereo partly specified)
not listed: [5]
inactive: all other assays above

COc1c2ccoc2cc2oc(C)cc(=O)c12
active: [1] 3.16 µM
inactive: all other assays above

CC1CC2C3CCC4=CC(=O)C=C[C@@]4(C)[C@]3(F)C(O)C[C@]2(C)[C@]1(O)C(=O)COP(=O)(O)O (stereo partly specified)
not listed: [1]
inactive: all other assays above

C[N+]1(C)C2CCC1CC(OC(=O)C(O)c1ccccc1)C2 (stereo unspecified)
not listed: [5]
inactive: all other assays above

O=C(O)c1cc2ccccc2[nH]1
not listed: [5]
inactive: all other assays above

COC(=O)C1OC(=O)C2OC23[C@]2(C)C(OC(C)=O)CC4C(C)(C)C(=O)CC[C@]4(C)C2CC[C@@]13C (stereo partly specified)
not listed: [5]
inactive: all other assays above

Nc1ncnc2c1[nH]c(=O)n2C1CC(O)C(CO)O1 (stereo unspecified)
not listed: [5]
inactive: all other assays above

CC(=O)OC1CC(OC(C)=O)[C@]2(C)C(CC(OC(C)=O)[C@@]3(C)C4=CC(=O)OC(c5ccoc5)[C@]4(C)CCC32)C1(C)C (stereo partly specified)
active: [1] 10 µM
inactive: all other assays above

NC(Cc1cnc[nH]1)C(=O)Nc1ccc2ccccc2c1 (stereo unspecified)
active: [1] 2.51 µM
inactive: all other assays above

CC1(C)C=Cc2c(cc3occ(-c4ccc5c(c4)OCO5)c(=O)c3c2O)O1
active: [1] 25.1 µM
inactive: all other assays above

Cc1cc(O)c(C)c(O)c1C(=O)O
not listed: [5]
inactive: all other assays above

C[C@@]12CCC(OC(=O)c3ccccc3)CC1CCc1ccccc12 (stereo partly specified)
not listed: [5]
inactive: all other assays above

COc1cc(C(C)=O)cc(OC)c1O
not listed: [5]
inactive: all other assays above

CC1C(NC(=O)/C(=N/OC(C)(C)C(=O)O)c2csc(N)n2)C(=O)N1S(=O)(=O)O (stereo unspecified)
not listed: [5]
inactive: all other assays above

OCC(O)C(O)C(O)C(O)C(O)CO (stereo unspecified)
not listed: [5]
inactive: all other assays above

Cn1c(=O)[nH]c(=O)c2[nH]cnc21
not listed: [5]
inactive: all other assays above

COc1cc2ccc(=O)oc2c(OC)c1OC
not listed: [5]
inactive: all other assays above

C=C1C(=O)C23C(O)C1CCC2[C@]12COC3(O)C(O)C1C(C)(C)CC[C@H]2O (stereo partly specified)
not listed: [5]
inactive: all other assays above

C[C@]12CCC(=O)C=C1CCC1C2C(O)C[C@]2(C)C1CC[C@]2(O)C(=O)COC(=O)CCC(=O)O (stereo partly specified)
not listed: [5]
inactive: all other assays above

O=c1[nH]cnc2c1ncn2C1CC(O)C(CO)O1 (stereo unspecified)
not listed: [5]
inactive: all other assays above

NC(=O)c1ccc[n+]([C@@H]2OC(COP(=O)([O-])OP(=O)(O)OCC3OC(n4cnc5c(N)ncnc54)C(O)C3O)C(O)C2O)c1 (stereo partly specified)
not listed: [5]
inactive: all other assays above

COC(=O)CC1[C@@]2(C)C[C@@]34OC5(C)OC6(CC[C@@]7(C)C(c8ccoc8)OC(=O)C(C(C)=O)C7[C@]6(O5)C(O)[C@@]3(O)C2O)[C@]14C (stereo partly specified)
not listed: [1]
inactive: all other assays above

COC1=CC(=O)C=C(OC)C1=O
not listed: [1]
inactive: all other assays above

CCCN1CC(CSC)C[C@H]2c3cccc4[nH]cc(c34)C[C@H]21 (stereo partly specified)
not listed: [1]
inactive: all other assays above

Oc1ccc2c(c1)OCC1c3cc4c(cc3OC21)OCO4 (stereo unspecified)
not listed: [1]
inactive: all other assays above

O=C1C=CC2=C3c4cc(O)c(O)cc4C[C@]3(O)COC2=C1
not listed: [5]
inactive: all other assays above

NC1C(O)OC(CO)[C@@H](O)[C@@H]1O[C@H]1O[C@@H](C(=O)O)C(O)C(O)C1O (stereo partly specified)
not listed: [5]
inactive: all other assays above

COc1ccc(-c2coc3cc(OC)cc(OC)c3c2=O)cc1
not listed: [1]
inactive: all other assays above

O=C(O)C(S)[C@@H](S)C(=O)O (stereo partly specified)
not listed: [5]
inactive: all other assays above

COc1cc2c(cc1OC)C(=O)OC2
not listed: [1]
inactive: all other assays above

COC(=O)CC1[C@@]2(C)C[C@]34OC5(C)OC6(C7CC(=O)OC(c8ccoc8)[C@]7(C)CCC6(O5)[C@]13C)C(OC(C)=O)[C@]4(OC(C)=O)C2OC(C)=O (stereo partly specified)
not listed: [1]
inactive: all other assays above

COc1ccc2cc1Oc1ccc(cc1)CC1c3cc(c(OC)cc3CCN1C)Oc1c(OC)c(OC)cc3c1C(C2)N(C)CC3 (stereo unspecified)
not listed: [5]
inactive: all other assays above
